Test results reported in PubChem BioAssay AID463173 (ICCB-Longwood Screening Facility, Harvard Medical School, 2010).
The whole screen tested about 52,000 compounds, of which about 4,300 (8.3%) were called active. Rule as the data show it: active = survival mostly below about 52% (no sharp cut-off); inactive = mostly above about 56%. For the sample, actives were picked, then their nearest neighbours and some compounds at random.

test system: DeltatarO mutant; assay: S. aureus survival, RN4220 and DeltatarO strains – OD600, teichoic acid synthesis inhibitors, primary screen (AID 463173); details: S. aureus RN4220 wild type/DeltatarO growth, OD600, 18 h, hits give low values, screened at 18.75 µg/mL (by protocol)

Row | Compound | survival
1 | CCOC(=O)c1cc(-c2ccc(F)cc2)n(CCC(=O)Nc2ccccc2OC)c1C | 101% (inactive)
2 | Cc1c(C(=O)Nc2ccccc2)sc2nc(-c3cc4cc(Cl)ccc4oc3=O)[nH]c(=O)c12 | 45% (active)
3 | CN(C)c1ccc(CNC(=O)CN2C(=O)CSc3ccc(S(=O)(=O)N4CCCC4)cc32)cc1 | 80% (inactive)
4 | Cc1[nH]c2ccccc2c1C1(O)C(=O)N(Cc2ccccc2)c2ccc(Br)cc21 (configuration not stated) | 3% (active)
5 | Cc1ccc2nc(CSc3nnc(NC(=O)CC(C)C)s3)cc(=O)n2c1 | 76% (inactive)
6 | Cc1cc(OCC(=O)Nc2ccc(C(=O)OC3CCCCC3)cc2)cc(C)c1Cl | 50% (inactive)
7 | O=C(c1ccco1)n1nc(-c2ccccc2)nc1NCc1ccccc1Cl | 96% (inactive)
8 | COc1ccc(-n2nc3cc(C)c(NC(=O)c4ccc(-c5ccc(Br)cc5)o4)cc3n2)cc1 | 37% (active)
9 | CSc1nc(-c2ccc(Cl)cc2)nn1S(=O)(=O)c1ccc(NC(C)=O)cc1 | 43% (active)
10 | Cc1cc(C)cc(NC(=O)Nc2ccc3nc(N4CCN(C)CC4)cc(C)c3c2)c1 | 117% (inactive)
11 | CC(=O)c1ccc(NS(=O)(=O)c2cccc(S(=O)(=O)c3ccc(Cl)cc3)c2)cc1 | 124% (inactive)
12 | CC(=O)c1ccc(N2CCN(c3ncnc4onc(C)c34)CC2)cc1 | 55% (inactive)
13 | Cc1ccc(NC(=O)c2cc(-c3ccc4c(c3)OCO4)on2)cc1 | 75% (inactive)
14 | CCCC(=O)Oc1ccc2ccc(=O)oc2c1 | 89% (inactive)
15 | Cc1ccc(NC(=O)CCc2nc3cccnc3n2-c2ccccc2)cc1 | 80% (inactive)
16 | COc1ccc(CNC(=O)c2ccc3c(c2)nc2n3CCCCC2)cc1 | 89% (inactive)
17 | COc1ccc(CNc2nc(-c3ccc(Cl)cc3)cc(C(F)(F)F)n2)cc1 | 29% (active)
18 | O=C(CCn1cnc2onc(-c3ccc(F)cc3)c2c1=O)N1CCN(c2ccccc2F)CC1 | -4% (active)
19 | COc1ccccc1NC(=O)Cn1c(=O)n(Cc2ccccc2)c(=O)c2ccccc21 | 75% (inactive)
20 | COc1ccc(NC(=O)c2ccc(COc3ccccc3OC)o2)cc1OC | 61% (inactive)
21 | Cc1ccc(Cn2c(CNS(=O)(=O)c3ccc(Cl)s3)nc3cccnc32)cc1 | 124% (inactive)
22 | COC(=O)c1ccc(Cn2c(SCc3cccc(C)c3)nc3ccncc32)cc1 | 83% (inactive)
23 | CCC(C(=O)NCc1ccco1)n1nc(C)c2c(C)n(-c3ccc(C)cc3)nc2c1=O (configuration not stated) | 73% (inactive)

Row | Compound | survival
24 | CC(=O)Nc1ccc(NC(=O)C2CCN(c3c(NC(C)=O)c(C)nn3-c3ccccc3)CC2)cc1 | 67% (inactive)
25 | Cc1ccc(NC(=O)CSc2nc3c(sc4ccccc43)c(=O)n2CCCC(=O)NC2CCCC2)cc1C | 87% (inactive)
26 | O=C1CN(C(=O)c2ccccc2)C(c2ccc(F)cc2)c2cc(Br)ccc2N1 (configuration not stated) | 60% (inactive)
27 | CCn1c(SCC(=O)Nc2ccccc2C(=O)OC)nc2ccsc2c1=O | 94% (inactive)
28 | O=C(O)C1C2C=CC(C2)C1C(=O)N1CCN(Cc2ccccc2)CC1 (configuration not stated) | 59% (inactive)
29 | Cc1ccc(NC(=O)CSc2nc3ccccc3nc2N2CCOCC2)cc1 | 54% (inactive)
30 | CCN(CCCNC(=O)c1cc2c(=O)n(C)c3ccccc3c2s1)c1ccccc1 | 57% (inactive)
31 | Cc1ccc(C)c(CN2C(=O)CSc3ccc(C(=O)NCCc4ccc(Cl)cc4)cc32)c1 | 49% (inactive)
32 | COc1ccc(C(=O)Nc2nc3c(s2)Cc2c(Br)ccc(OC)c2-3)cc1OC | 36% (active)
33 | O=C(CSc1nc2ccccc2nc1Cc1ccc(Cl)cc1)Nc1ccc2c(c1)OCO2 | 71% (inactive)
34 | CN1C(=O)/C(=C2/SC(=S)N(c3cccc(O)c3)C2=O)c2ccccc21 | 54% (inactive)
35 | CCOC(=O)C1CCCN(C(=O)Cn2ncc3c(C)n(Cc4ccc(Cl)cc4)c(C)c3c2=O)C1 (configuration not stated) | 59% (inactive)
36 | CCCOc1ccc(C2c3c(-c4ccccc4O)n[nH]c3C(=O)N2Cc2ccncc2)cc1OCC (configuration not stated) | 90% (inactive)
37 | Cc1c(NC(=O)c2cc(-c3ccc(Cl)c(Cl)c3)on2)c(=O)n(-c2ccccc2)n1C | 38% (active)
38 | COc1ccc(Cc2nnc(SCC(=O)N3CCCC3)o2)cc1 | 83% (inactive)
39 | CCc1nc2ccc(C(=O)NCCc3ccccc3OC)cc2nc1CC | 73% (inactive)
40 | CCCc1cnc2c(c1SCC(=O)NCc1ccc(C)cc1)c(=O)n(C)c(=O)n2C | -4% (active)
41 | CCOC(=O)c1ccc2ncc(C(=O)OCC)c(Nc3ccc(C)c(Br)c3)c2c1 | 39% (active)
42 | O=S(=O)(Nc1ccc(Br)cc1F)c1ccc2nc(-c3ccccc3)[nH]c2c1 | 72% (inactive)
43 | Cc1ccc2nc(NCc3ccc(F)cc3)c3nncn3c2c1 | 121% (inactive)
44 | CCC(CC)C(=O)Nc1cc(-c2ccccc2F)nn1-c1ccccc1 | 76% (inactive)
45 | COc1ccccc1OCc1nc(-c2cccc(C)c2)no1 | -3% (active)
46 | COc1cccc(CNC(=O)CCc2nnc3n(C)c(=O)c4sccc4n23)c1 | 63% (inactive)

Row | Compound | survival
47 | CC(C)(C)NC(=O)C1CCN(c2nc3ccccc3nc2C(F)(F)F)CC1 | 63% (inactive)
48 | COCCCn1c(SCC(=O)N2CC(=O)Nc3ccccc32)nnc1-c1ccoc1C | 79% (inactive)
49 | COc1ccc(NCc2nc3ccccc3n2CCOc2ccc(C)cc2)cc1 | 17% (active)
50 | O=C(c1ccc(F)cc1)C1CCN(S(=O)(=O)c2ccc(F)cc2)CC1 | 95% (inactive)
51 | CC(C)C(=O)Nc1nnc(S(=O)(=O)N2c3ccccc3CC2C)s1 (configuration not stated) | 87% (inactive)
52 | Cc1ccc(-c2c(CN3CCN(c4cc(C)ccc4C)CC3)csc2C)cc1 | 126% (inactive)
53 | COc1ccc(-c2csc(=Nc3ccccc3)n2CCO)cc1F | 58% (inactive)
54 | Cc1ccc(C)c(N2CCN(c3nc4ccccc4n4nnnc34)CC2)c1 | 92% (inactive)
55 | CCc1ccc(-c2nn(CC(=O)NC3CCCCC3)c3c2cnc2ccc(F)cc23)cc1 | 72% (inactive)
56 | Fc1ccccc1N1CCN(c2ncnc3c2nc2n3CCCC2)CC1 | 84% (inactive)
57 | CCc1ccc(OCC(=O)Nc2cc3oc4ccccc4c3cc2OC)cc1 | 47% (active)
58 | COc1ccc(NC(=O)CSc2nc3ccccc3n2Cc2cccc(OC)c2)cc1 | 134% (inactive)
59 | Cc1ccc(NC(=O)CCC(=O)N2Cc3ccccc3Oc3ncccc32)cc1 | 49% (inactive)
60 | O=C(O)c1ccc(-c2cccc(Cl)c2)o1 | 67% (inactive)
61 | COc1ccc2c(c1)CC(C(=O)NCCCN1CCN(c3ccccc3F)CC1)CO2 (configuration not stated) | 87% (inactive)
62 | O=C(O)CC1c2ccccc2CCN1C(=O)Nc1cc(Cl)ccc1Cl (configuration not stated) | 94% (inactive)
63 | COc1ccc(NC(=O)CCn2c(=O)c3cccn3c3cccnc32)cc1Cl | 85% (inactive)
64 | Cc1ccc(N2C(=O)C(CC(=O)Nc3ccccc3)N(CCC3=CCCCC3)C2=O)cc1 (configuration not stated) | 67% (inactive)
65 | COc1ccc(-c2c(C)c3cc(OC(=O)N4CCOCC4)ccc3oc2=O)cc1 | 79% (inactive)
66 | CCOc1cc2[nH]c(=O)n(CCCC(=O)N3CCN(c4cccc(Cl)c4)CC3)c(=O)c2cc1OCC | 81% (inactive)
67 | N#Cc1ccccc1NC(=O)CNCC1CCCO1 (configuration not stated) | 76% (inactive)
68 | CCN(c1ccccc1)S(=O)(=O)c1ccc(F)c(C(=O)Nc2ccc(C)cc2)c1 | 100% (inactive)
69 | CCc1ccc(C2c3c(-c4ccccc4O)n[nH]c3C(=O)N2Cc2ccncc2)cc1 (configuration not stated) | 22% (active)

Row | Compound | survival
70 | CC(=O)N(Cc1cccnc1)c1nc2c(C)c(C)ccc2s1 | 72% (inactive)
71 | Cc1ccc(NC(=O)c2cc(S(=O)(=O)NCCc3ccc(Cl)cc3)ccc2F)cc1 | 80% (inactive)
72 | CCCn1cc(S(=O)(=O)c2cccc(Cl)c2)c(=O)c2cc(F)c(N3CCOCC3)cc21 | 74% (inactive)
73 | Cc1ccc(C(C)C)c(OCC(=O)N2CCC(c3nc4ccccc4o3)CC2)c1 | 80% (inactive)
74 | Cc1c(Cl)ccc2sc(NC(=O)c3ccc(S(=O)(=O)N4CCCc5ccccc54)cc3)nc12 | 55% (inactive)
75 | COCCCNC(=O)CSc1nc2c(sc3ccccc32)c(=O)n1CCc1ccccc1 | 72% (inactive)
76 | COc1ccc(CN2COc3ccc4c(-c5ccc(OC)cc5)cc(=O)oc4c3C2)cc1 | 65% (inactive)
77 | CCCCN(CC)c1ncnc2c1sc1nc(N3CCOCC3)c3c(c12)CCCC3 | 35% (active)
78 | COC(=O)c1c(NC(=O)c2cc3nc(-c4ccc(Br)cc4)cc(C(F)(F)F)n3n2)sc2c1CCCC2 | 70% (inactive)
79 | O=C(c1ccc2c(c1)N(Cc1c(F)cccc1Cl)C(=O)c1ccccc1S2)N1CCCC1 | 74% (inactive)
80 | CCOc1ccccc1NC(=O)Cn1nnc2sc3c(c2c1=O)CCC(C(C)(C)C)C3 (configuration not stated) | 106% (inactive)
81 | COc1ccccc1NC(=O)N1CC=C(c2c[nH]c3ccccc23)CC1 | 42% (active)
82 | COc1cccc(NC(=O)CN2CCCN(S(=O)(=O)c3ccc(Br)cc3)CC2)c1 | 58% (inactive)
83 | O=C(Cn1cc(C(=O)C(F)(F)F)c2ccccc21)N1CCCCCC1 | 56% (inactive)
84 | CCN(C(=O)CCS(=O)(=O)c1ccc2c(c1)CCN2C(C)=O)c1cccc(C(F)(F)F)c1 | 101% (inactive)
85 | Cc1ccc(NC(=O)CN(C)S(=O)(=O)c2cnc[nH]2)cc1 | 102% (inactive)
86 | CC(C)CCNC(=O)c1ccc(Cn2c(=O)c3cccn3c3cccnc32)cc1 | 64% (inactive)
87 | CCC(=O)N(Cc1cc(=O)[nH]c2ccccc12)C1CCCCC1 | 69% (inactive)
88 | Cn1ncc2c(Nc3cccc(F)c3)ncnc21 | 117% (inactive)
89 | Cc1cc(C)c2c(-n3cccc3)c(C(=O)NCCCN3CCCCC3C)sc2n1 (configuration not stated) | 93% (inactive)
90 | Cn1c(SCC(N)=O)nnc1-c1ccc(S(=O)(=O)N2CCCC2)cc1 | 79% (inactive)
91 | CC(C)CC(=O)N1c2nc(C(C)C)nn2C2(CCCCC2)[C@@H]2CCCC[C@@H]21 | 79% (inactive)
92 | CCc1nnc(NC(=O)c2nc(SCc3ccccc3F)ncc2Cl)s1 | 31% (active)
